These results are taken from PubChem BioAssay (NCI).

About 83,000 compounds went through this panel and 20% of them were active in at least one assay; those are over-represented in the sample as a whole.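 Cell lines were cultured in 96-well plates, exposed to a single compound concentration, and assessed for percent growth 48 hours later.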 Values without a mark were called inactive. Calls of active or inactive are those of the source. The calls were made as follows: active = growth percent below 10; inactive = the rest.

Among the test systems are K-562 leukemia; MALME-3M melanoma; MDA-MB-231 breast; RXF 393 renal; SF-268 CNS; SF-295 CNS; SF-539 CNS; UACC-257 melanoma; M14 melanoma; HCT-15 colon; HT29 colon; SNB-75 CNS; SNB-19 CNS; U251 CNS; PC-3 prostate; SK-MEL-5 melanoma; UACC-62 melanoma; LOX IMVI melanoma; SK-MEL-28 melanoma; SK-MEL-2 melanoma.
Assay in all cases: NCI-60 one-dose screen, 48 h (100 = growth as untreated, 0 = no growth, -100 = all killed)
Holding throughout (conditions): 10 µM

For `N#CCCN1C/C(=C/c2ccc(Br)cc2)C(=O)/C(=C/c2ccc(Br)cc2)C1`, the growth was 3.42% (active) with K-562 leukemia; -48.4% (active) with MALME-3M melanoma; -39.4% (active) with MDA-MB-231 breast; -89.1% (active) in the experiment with RXF 393 renal; -36.2% (active) with SF-268 CNS; -20.2% (active) in the experiment on SF-295 CNS. Besides, the growth in the experiment with SF-539 CNS was -55.1% (active); in the experiment with UACC-257 melanoma, -33.5% (active); in the experiment on M14 melanoma, -55.1% (active); with HCT-15 colon it was 0.513% (active); in the experiment with HT29 colon it was -33.8% (active); with SNB-75 CNS it was 33.3%. Moreover, the growth with SNB-19 CNS was -46.6% (active); in the experiment with U251 CNS it was -80.8% (active); with PC-3 prostate it was -34% (active); in the experiment with SK-MEL-5 melanoma, 1.94% (active); in the experiment on UACC-62 melanoma, -75% (active); in the experiment with LOX IMVI melanoma, -71.3% (active). The growth with SK-MEL-28 melanoma was -36.8% (active); with SK-MEL-2 melanoma, 5.41% (active).

With `O=C(N/N=C\c1cc(Cl)ccc1[N+](=O)[O-])c1ccco1`, the growth with K-562 leukemia is 102%; in the experiment on MALME-3M melanoma, 125%; with MDA-MB-231 breast it was 95%; with RXF 393 renal, 115%; in the experiment with SF-268 CNS, 99.3%; in the experiment on SF-295 CNS it was 108%. In addition, the growth is 92.4% in the experiment on SF-539 CNS; 95% with UACC-257 melanoma; 108% with M14 melanoma; 97% in the experiment on HCT-15 colon; 107% with HT29 colon; 96% with SNB-75 CNS. Moreover, the growth is 102% in the experiment with SNB-19 CNS; 97.4% in the experiment with U251 CNS; 100% in the experiment on PC-3 prostate; 111% in the experiment on SK-MEL-5 melanoma; 101% in the experiment with UACC-62 melanoma; 103% with LOX IMVI melanoma. Moreover, the growth with SK-MEL-2 melanoma was 117%.

As for `O=[N+]([O-])c1ccc(N/N=C/c2cccc3ccccc23)nc1`, the growth is 85.4% with K-562 leukemia; 168% in the experiment on MALME-3M melanoma; 101% in the experiment on MDA-MB-231 breast; 112% in the experiment with RXF 393 renal; 121% in the experiment on SF-268 CNS; 126% with SF-295 CNS. Moreover, the growth in the experiment with SF-539 CNS was 102%; with UACC-257 melanoma, 102%; in the experiment on M14 melanoma, 104%; in the experiment on HCT-15 colon, 91.1%; with HT29 colon it was 97.1%; in the experiment with SNB-75 CNS, 93.2%. In addition, the growth with SNB-19 CNS was 99.2%; in the experiment on U251 CNS, 93%; in the experiment on PC-3 prostate it was 90.7%; in the experiment with SK-MEL-5 melanoma, 100%; with UACC-62 melanoma, 91.4%; with LOX IMVI melanoma it was 97.1%. Besides, the growth with SK-MEL-28 melanoma is 111%; with SK-MEL-2 melanoma, 103%.

Regarding `COc1ccc(S(=O)(=O)Nc2c(/C=C\c3cc(OC)c(OC)c(OC)c3)ccc(OC)c2O)cc1`, the growth with K-562 leukemia was 12.3%; in the experiment on MALME-3M melanoma it was 61.5%; in the experiment with MDA-MB-231 breast it was 5.46% (active); in the experiment with RXF 393 renal, 33.5%; with SF-268 CNS it was 13.3%; with SF-295 CNS it was 3.31% (active). The growth was -28.9% (active) in the experiment on SF-539 CNS; 32.4% in the experiment with UACC-257 melanoma; 2.65% (active) in the experiment on M14 melanoma; 7.33% (active) in the experiment on HCT-15 colon; 11.7% in the experiment on HT29 colon; 31.3% in the experiment on SNB-75 CNS. Also, the growth with SNB-19 CNS was 48.5%; in the experiment with U251 CNS it was 6.01% (active); with PC-3 prostate it was 30.5%; in the experiment on SK-MEL-5 melanoma it was -17% (active); with UACC-62 melanoma, 38.6%; in the experiment on LOX IMVI melanoma it was 15.5%. Also, the growth with SK-MEL-28 melanoma is 58.2%; in the experiment with SK-MEL-2 melanoma, 3.84% (active).

On to `CCCCCCN(CCCCCC)CC(O)c1ccc2c3c(cccc13)CC2` (centres undefined), for which the growth was 46.2% in the experiment on K-562 leukemia; 71.7% with MALME-3M melanoma; 72.9% in the experiment on MDA-MB-231 breast; 67.2% with RXF 393 renal; 76.4% with SF-268 CNS; 49.4% in the experiment with SF-295 CNS. The growth in the experiment with SF-539 CNS was 70%; in the experiment with UACC-257 melanoma, 67.9%; with M14 melanoma, 28.2%; in the experiment with HCT-15 colon it was 44.2%; in the experiment on HT29 colon it was -4.58% (active); in the experiment with SNB-75 CNS, 120%. The growth is 82.4% in the experiment on SNB-19 CNS; 49.5% in the experiment with U251 CNS; 51.5% in the experiment on PC-3 prostate; 59.7% with SK-MEL-5 melanoma; 65.2% with UACC-62 melanoma; 21.4% in the experiment with LOX IMVI melanoma. The growth in the experiment on SK-MEL-28 melanoma is 71.7%; in the experiment with SK-MEL-2 melanoma, 55.8%.

On to `Nc1nc(N)c(NC(=O)CNc2ccc(C(=O)O)cc2)c(N)n1`, for which the growth in the experiment with K-562 leukemia was 106%; with MALME-3M melanoma, 112%; with MDA-MB-231 breast, 106%; in the experiment with RXF 393 renal it was 96.4%; in the experiment with SF-268 CNS, 119%; in the experiment with SF-295 CNS, 99.2%. For the same compound, the growth with SF-539 CNS was 101%; in the experiment on UACC-257 melanoma, 103%; in the experiment on M14 melanoma, 111%; with HCT-15 colon, 112%; with HT29 colon, 107%; in the experiment with SNB-75 CNS, 76%. Further, the growth was 105% with SNB-19 CNS; 105% with U251 CNS; 101% in the experiment with PC-3 prostate; 103% in the experiment with SK-MEL-5 melanoma; 101% in the experiment with UACC-62 melanoma; 98.3% in the experiment with LOX IMVI melanoma. The values for the growth in the experiment with SK-MEL-28 melanoma and in the experiment with SK-MEL-2 melanoma were 97.9% and 102%, respectively.

In the case of `Cc1ccc(Nc2nnc(-c3cc(-c4ccncc4)n(-c4ccccc4)n3)s2)cc1`, the growth in the experiment on K-562 leukemia was 27%; with MALME-3M melanoma, 74.8%; with MDA-MB-231 breast, 18.9%; in the experiment with RXF 393 renal, 57.5%; in the experiment with SF-268 CNS it was 113%; in the experiment on SF-295 CNS it was 21.9%. The growth was 91.6% in the experiment on SF-539 CNS; 110% in the experiment on UACC-257 melanoma; 61.9% in the experiment on M14 melanoma; 9.74% (active) with HCT-15 colon; 36.9% with HT29 colon; 116% in the experiment with SNB-75 CNS. The growth is 89.7% in the experiment on SNB-19 CNS; 65.6% in the experiment with U251 CNS; 56.1% in the experiment on PC-3 prostate; 67.7% with SK-MEL-5 melanoma; 83.9% in the experiment on UACC-62 melanoma; 58.5% in the experiment with LOX IMVI melanoma. The growth in the experiment on SK-MEL-28 melanoma is 106%; in the experiment on SK-MEL-2 melanoma, 92.4%.

As to `COc1ccc(-c2nc(-c3nc4ccc(Cl)cc4[nH]3)c3ccccn23)cc1`, the growth with K-562 leukemia was 55.8%; with MALME-3M melanoma, -10.8% (active); with MDA-MB-231 breast, 11.8%; with RXF 393 renal, -54.8% (active); with SF-268 CNS, -8.4% (active); in the experiment with SF-295 CNS, 6.74% (active). Moreover, the growth in the experiment with SF-539 CNS was -13.7% (active); in the experiment on UACC-257 melanoma, 49.4%; in the experiment on M14 melanoma it was 62.3%; in the experiment on HCT-15 colon it was 62.8%; with HT29 colon, 34.7%; in the experiment on SNB-75 CNS, -89.4% (active). For the same compound, the growth with SNB-19 CNS is 20.3%; in the experiment on U251 CNS, 7.5% (active); with PC-3 prostate, 55.9%; in the experiment on SK-MEL-5 melanoma, 50.7%; with UACC-62 melanoma, 82.5%; in the experiment on LOX IMVI melanoma, 30.4%. The growth with SK-MEL-28 melanoma was 12%; with SK-MEL-2 melanoma it was 41%.
